# Source: PubChem
# Most compounds without a hit are left out; they make up all but 1.4% or so of the library.
# EPAC1 agonist = activates human EPAC1 exchange factor | O95398 | EPAC1 agonist qHTS, biochemical assay; response scale: 100% = response to 6.5 mM cAMP | Potency, µM (series often up to 154 µM), for inactives: at the top dose activation, actives largely listed as activators | actives 0.073% (n = 360,000) | AID 720707; also: nearly all actives have a fitted effect of over 60% in size
#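 Nucleotide exchange by EPAC1 (100 nM) on Rap1B–BODIPY-GDP (250 nM) in the presence of 50 uM GDP is tracked fluorescently at 480/540 nm over 30 min. Signals are normalized to a 6.5 mM cAMP control.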
# EPAC2 antag = antagonists of human EPAC2; Q8WZA2; EPAC2 GEF exchange of Rap1B-BODIPY-GDP, fluorescence; Potency, µM (top dose mostly 114 µM), without a hit: at the top dose activity, negative = inhibition, hits mostly inhibitors; actives 0.18% (n = 360,000); also: % is scaled to controls: 0 for no effect and ±100 for the full control effect; nearly all actives have a fitted effect of over 45% in size
# EPAC1 antagonist = blocks human EPAC1 exchange factor. O95398. EPAC1 GEF assay, Rap1b-BODIPY-GDP exchange fluorescence. Potency, µM (series often up to 115 µM), inactives show top-dose activity change, negative = inhibition, usual class: inhibitors. actives 0.14% (n = 360,000);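 also: plate controls were vehicle for no effect and positive control for full effect; nearly all actives have a fitted effect of over 50% in size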
# BRCA1 expr up = activators of BRCA1 expression; MCF7-BRCA1-FFLuc reporter, luminescence, 48 h; response scale: scaled: vehicle 0%, 10 µM genistein 100%; Potency, µM (highest dose often 46.1 µM), inactives show at the highest dose activation, hits mostly activators; AID 624202; actives 1.1% (n = 380,000); also: nearly all actives have a fitted effect of over 80% in size
#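 MCF7-BRCA1-FFLuc cells, 2000/well in phenol-red-free MEM, attached 2 h then treated 48 h at 37 C. Luciferase luminescence read 15 min after reagent; normalized to genistein maximum activation (10microM) and DMSO, concentration-response fitted.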
# EPAC2 ag = activates human EPAC2 exchange factor | Q8WZA2 | EPAC2 activation, biochemical qHTS; response scale: 100% = 6.5 mM cAMP response | Potency, µM (highest dose often 154 µM), for inactives: at the top dose activation, hits mostly activators | actives 0.079% (n = 360,000); also: nearly all actives have a fitted effect of over 50% in size
#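 Exchange assay: 100 nM EPAC2 with 250 nM Rap1B-BODIPY-GDP and 50 uM GDP. Fluorescence (ex 480/em 540 nm) read every 5 min for 30 min at room temperature. Data normalized to 6.5 mM cAMP as agonist control.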
# USP1-UAF1 inh = inhibitors of human USP1/UAF1 deubiquitinase. O94782. actives 0.23% (n = 390,000). Potency, µM (titrated, usually from 57.1 µM), for the others: top-dose activity change, negative = inhibition, most hits filed as inhibitors. AID 743255. recombinant USP1/UAF1, Ub-Rhodamine cleavage fluorescence; also: % is scaled to controls: 0 for no effect and ±100 for the full control effect; nearly all actives have a fitted effect of over 60% in size
#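 1 nM enzyme complex + cpd, 15 min RT; start with Ub-Rho 150nM final; kinetic fluorescence ex 480/em 540, 6 reads q60 s. Buffer 50mM HEPES pH 7.8, 0.5mM EDTA, 0.1 mg/ml BSA, 1mM TCEP, 0.01% Tween-20.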
# The depositor's hits bear a star; ? = inconclusive; . = not tested or not shown; ! = not confirmed by another sample; [ ] = remark or other dose. Calls follow the shape of the dose curve; as a rule, active = well fitted curve in the direction sought with a large enough effect; inconclusive = small, poorly fitted or top-dose-only effect, or another doubt; inactive = no such curve, though single readings can be large; an effect the other way counts as inactive or inconclusive. Potency is read from the fitted curve at half-maximal effect.
SMILES,EPAC1 agonist,EPAC2 antag,EPAC1 antagonist,BRCA1 expr up,EPAC2 ag,USP1-UAF1 inh
O=C(CSc1ncc(-c2ccc(F)cc2)[nH]1)N1CCCCC1,-3%,1%,7%,11µM*,7%,-7%
CC1Cc2nc(SCC(=O)Nc3ccc4c(c3)OCO4)n(Cc3ccccc3)c(=O)c2S1 (stereo not given),4%,3%,-4%,11µM*,2%,-5%
Cn1c(C(=O)NCc2ccccn2)cc2c(=O)n3ccccc3nc21,-5%,7%,5%,5µM*,7%,-9%
COc1ccc(CSc2ccc(S(=O)(=O)N3CCCC3)cn2)cc1F,-6%,8%,3%,-8%,17%,-23%
COc1ccc(CCNC(=O)C(=O)NCC(c2ccco2)S(=O)(=O)c2ccccc2)cc1OC (stereo not given),.,.,.,.,.,1%
CC(=O)NNc1cc(C)nc(NS(=O)(=O)c2ccc(C)cc2)n1,5%,4%,6%,2%,4%,-7%
c1csc(-c2nc(N3CCCCC3)no2)c1,7%,1%,14%,6.3µM*,6%,-24%
COc1ccccc1NC(=O)CNC(=O)CC12CC3CC(CC(C3)C1)C2,-11%,-5%,?,-54%,21%,-9%
O=C(Nc1cc(Cl)ccc1Cl)c1ccco1,1%,0%,2%,-11%,3%,-19%
CCOC(=O)N1CCN(C(=O)c2ccc3c(c2)sc2nc(-c4ccccc4)cn23)CC1,4%,-1%,-10%,10µM*,8%,-14%
CCC1CCCCN1S(=O)(=O)c1ccc(NC(=O)C2CC(=O)N(C(C)(C)C)C2)cc1 (stereo not given),4%,2%,?,11µM*,-2%,-16%
CCCCCCCCCCCCOC(=O)N1CCN(/[N+]([O-])=N/Oc2ccc([N+](=O)[O-])cc2[N+](C)=O)CC1,.,.,.,10%,.,.
CC(=O)c1cccc(NC(=O)CSc2ccc(-c3ccco3)nn2)c1,-2%,17%,10%,-8%,4%,-12%
COC(=O)c1sc(NC(=O)c2cc(C)on2)nc1C,4%,0%,-7%,10µM*,6%,-15%
O=C(C1CCC(C(=O)N2CCc3ccccc32)CC1)N1CCc2ccccc21 (stereo not given),6%,-7%,-8%,2%,17%,5%
Cc1ccc(C)c(N2CCN(S(=O)(=O)c3c(C)nc4sccn4c3=O)CC2)c1,.,.,.,.,.,-21%
Cc1c(C(=O)Nc2ccc(Oc3ccccc3)cc2)sc2nc3n(c(=O)c12)CCC3,4%,0%,2%,-72%,13%,-14%
O=C(NC(=S)NCCc1ccccc1)C1CCCCC1,5%,-5%,-5%,33%,19%,-15%
O=C(CCNC(=O)C1CCN(S(=O)(=O)c2ccc(F)cc2)CC1)NCc1ccncc1,9%,-4%,8%,-2%,6%,-15%
NS(=O)(=O)c1ccc(NCCCn2ccnc2)c([N+](=O)[O-])c1,5%,2%,11%,11%,9%,-2%
O=C(Nc1ccc(F)cc1)c1ccc2snnc2c1,3%,1%,-11%,3%,18%,-14%
Cc1ccc(-n2nc(C(=O)N3CCN(c4cc(Cl)ccc4C)CC3)c3c4ccccc4n(C)c3c2=O)cc1,.,.,.,.,.,12%
O=C(O)COc1ccc(NC(=O)C(c2ccccc2)c2ccccc2)cc1,4%,20µM*,-3%,-1%,5%,-10%
COc1ccccc1/C=N/Nc1nncc2ccccc12,6%,2%,-28%,10µM*,-1%,-8%
c1ccc(N2CCN(c3nc4cc5c(cc4s3)OCO5)CC2)cc1,2%,8%,1%,4µM*!,5%,-30%
SMILES,EPAC1 agonist,EPAC2 antag,EPAC1 antagonist,BRCA1 expr up,EPAC2 ag,USP1-UAF1 inh
O=C(CSC1=NCCS1)N1CCc2ccccc21,-3%,7%,9%,3.2µM*,-9%,-11%
COc1ccc(NCc2nc3ccccc3n2C)cc1,-1%,-8%,-18%,4µM*,2%,-7%
CC(=O)N1N=C(c2cccc(NS(C)(=O)=O)c2)CC1c1ccc2c(c1)OCO2 (stereo not given),12%,?,9%,34%,20%,-19%
Cc1nc(CCNC(=O)C2CCC(=O)N(Cc3ccc(Cl)cc3)C2)sc1C (stereo not given),0%,-9%,-8%,-1%,-6%,-12%
N#Cc1ccccc1Oc1ccc(S(=O)(=O)N2CCCCC2)cn1,3%,11%,5%,10µM*,14%,-19%
COc1ccc(-c2coc3cc(O)ccc3c2=O)cc1OC,-5%,-3%,5%,?,0%,0%
COc1ccc(OCc2ccc(/C=N\NC(=O)c3sccc3C)o2)cc1,7%,-1%,15%,13µM*,16%,-16%
O=C(NCc1ccccn1)c1cccc(S(=O)(=O)N2CCCCC2)c1,4%,-4%,-15%,-19%,1%,-4%
CC(C)N(CCNS(=O)(=O)c1ccc(Cl)cc1)C(C)C,-11%,21%,4%,8%[1.84 µM],10%,-15%
Clc1ccc(OCc2nc(-c3ccncc3)no2)cc1,4%,-2%,-5%,11µM*,8%,-8%
COc1ccc(NC(=O)c2cc(C(=O)Nc3ccc(OC)cc3OC)cc([N+](=O)[O-])c2)c(OC)c1,21%,13%,1%,16%,12%,-10%
Cc1cccc(N2CCN(C(=O)C3CCN(Cc4nc(-c5ccc(Cl)cc5)oc4C)CC3)CC2)c1C,.,.,.,.,.,1%
CSc1ccc(-c2nnc(NC(=O)c3ccc4c(c3)OCCO4)o2)cc1,.,.,.,.,.,-9%
CCN(CC)C(=O)c1sc(NC(=O)c2ccncc2)c(C(=O)OC)c1C,-1%,8%,6%,-4%,-4%,-21%
c1ccc(-c2nnc(-c3ccncc3)o2)cc1,-9%,8%,12%,11µM*,-9%,-5%
CCCC[C@@H]1CNC(=O)C(=O)N1CCc1cccc(F)c1,-17%,?,?,.,8%,.
O=C(CSC1=NCCS1)Nc1nc2ccccc2s1,0%,6%,-7%,8.9µM*,13%,-12%
O=C1O[C@@H](c2ccccc2)C[C@@H](O)[C@H](O)CCc2ccccc21,10%,0%,0%,2%,3%,.
Cc1cc(Cc2cc(C)c(O)c(CO)c2)cc(CO)c1O,3%,-16%,16%,-77%,7%,6%
Cc1ccc2c(c1)NC(=O)CC(c1ccccc1)=N2,3%,4%,-8%,10µM*,0%,-2%
CC[C@]1(C(=O)OC)[C@H]2C(=O)N(C)C(=O)[C@H]2[C@H]2CN=C(SCC3CC3)N21,6%,-2%,-1%,12%,1%,-17%
